According to PubChem BioAssay (NCI):
This is part of a sample that, as a whole, favours compounds with a hit. Of some 83,000 tested, about 20% had one in any assay.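 Cell lines were cultured in 96-well plates, exposed to a single compound concentration, and assessed for percent growth 48 hours later.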 A number with no mark means an inactive call. Calls of active or inactive are those of the source. Rule for the calls: active = growth percent below 10; inactive = the rest.

Columns and labels:
Assay in all cases: NCI-60 one-dose screen, 48 h (100 = growth as untreated, 0 = no growth, -100 = all killed)
Settings in all cases: 10 µM unless noted
NCI-H23 lung = test system: NCI-H23 lung
NCI-H226 lung = test system: NCI-H226 lung
NCI-H322M lung = test system: NCI-H322M lung
HOP-62 NSCLC = test system: HOP-62 NSCLC
HOP-92 NSCLC = test system: HOP-92 NSCLC
NCI-H522 lung = test system: NCI-H522 lung
A549/ATCC NSCLC = test system: A549/ATCC NSCLC
786-0 renal = test system: 786-0 renal
K-562 leukemia = test system: K-562 leukemia
MALME-3M melanoma = test system: MALME-3M melanoma
MDA-MB-231 breast = test system: MDA-MB-231 breast
RXF 393 renal = test system: RXF 393 renal
SF-268 CNS = test system: SF-268 CNS
SF-295 CNS = test system: SF-295 CNS
SF-539 CNS = test system: SF-539 CNS
UACC-257 melanoma = test system: UACC-257 melanoma
M14 melanoma = test system: M14 melanoma
COLO 205 colon = test system: COLO 205 colon
DU-145 prostate = test system: DU-145 prostate
NCI-H460 lung = test system: NCI-H460 lung

| SMILES | growth (NCI-H23 lung) | growth (NCI-H226 lung) | growth (NCI-H322M lung) | growth (HOP-62 NSCLC) | growth (HOP-92 NSCLC) | growth (NCI-H522 lung) | growth (A549/ATCC NSCLC) | growth (786-0 renal) | growth (K-562 leukemia) | growth (MALME-3M melanoma) | growth (MDA-MB-231 breast) | growth (RXF 393 renal) | growth (SF-268 CNS) | growth (SF-295 CNS) | growth (SF-539 CNS) | growth (UACC-257 melanoma) | growth (M14 melanoma) | growth (COLO 205 colon) | growth (DU-145 prostate) | growth (NCI-H460 lung) |
| --- | --- | --- | --- | --- | --- | --- | --- | --- | --- | --- | --- | --- | --- | --- | --- | --- | --- | --- | --- | --- |
| Cc1ccc(NC(=O)C(Cl)Cl)cc1 | 95.8% | 79.1% | 84.1% | 98.4% | 98.2% | 80.9% | 90.8% | 104% | 106% | 92.7% | 99.1% | 119% | 105% | 97.8% | 98.4% | 92% | 109% |  |  |  |
| CCOC(=O)c1nnn(-c2ccccc2)c1C1=CN(C)CCC1 | 92.8% | 102% | 95.8% | 99.6% | 108% | 86.7% |  | 97.3% |  | 104% | 112% | 120% | 92.4% | 98.2% | 95.2% | 99.4% |  | 113% | 103% |  |
| COc1ccc(C2CC(c3cnccn3)=NN2)cc1OC (centres undefined) | 101% | 98.8% | 90.9% | 111% | 68.3% | 67% | 90.4% | 92% | 60.9% | 95.4% | 106% | 100% | 103% | 104% | 111% | 106% | 89.5% |  | 104% |  |
| C=C(C=O)C1CCC2(C(=O)O)CCC3(C)C(CCC4C5(C)CCC(O)C(C)(C)C5CCC43C)C12 (centres undefined) | -52.1% (active) | 5.95% (active) | 31.3% | 14.8% | 67.1% | 24.2% | 34.1% | -37.3% (active) | 13.6% | 1.55% (active) | 32.6% | -63.7% (active) | 24.3% | -6.97% (active) | -43.4% (active) | -46.4% (active) |  |  | -38.4% (active) |  |
| O=C1CSC(c2ccc(O)cc2)N1c1nnc(Cn2cnnc2)o1 (centres undefined) | 100% | 98.6% | 95.8% | 99.8% |  | 99.1% | 90.3% | 94.1% | 45.3% | 54.1% | 94.8% |  | 70.3% | 38.6% | 97.6% | 96.9% | 94.6% |  | 93.3% | 115% |
| COc1ccc(N=c2nc3sc4cc(Cl)ccc4n3c(N)c2C#N)cc1 | 66.5% | 24.4% | 93.4% | 102% | 88.4% | 88.6% | 62.4% | 22.1% | 98.9% | 77.4% | 76.4% | 52% | 60.1% | -3.63% (active) | 103% | 61.6% | 70.6% |  | 105% |  |
| CC(C)c1ccc(NC(=O)Cc2ccc(Nc3ncnc4cc(-c5cnn(CCN(C)C)c5)ccc34)cc2)cc1 | -61.7% [30 µM] (active) | 50.6% [30 µM] | -99.7% [30 µM] (active) | -0.67% [30 µM] (active) | -45.3% [30 µM] (active) | -45.3% [30 µM] (active) | -35.7% [30 µM] (active) | -59.1% [30 µM] (active) | -34.9% [30 µM] (active) | -88.7% [30 µM] (active) | -77.8% [30 µM] (active) |  | -62.3% [30 µM] (active) | -61.9% [30 µM] (active) | -88.8% [30 µM] (active) | 54.7% [30 µM] |  | -46.7% [30 µM] (active) | -97.5% [30 µM] (active) |  |
| CCn1c(Sc2nnc(NC(=O)CSC(=S)N3CCCCC3)s2)nc2c1c(=O)n(C)c(=O)n2C | 91.3% | 86.6% | 101% | 87.1% | 81.1% | 38.1% | 78.1% | 92.4% | 43.6% | 71.5% | 103% | 86.2% | 96% | 83.9% | 97.7% | 94.4% | 67.9% |  | 98% |  |
| CCOc1cccnc1/C=N/NC(N)=S | 73.8% | 53.9% | 6.61% (active) | 64.9% | 46.5% | 79.1% |  | 51.6% | 31.4% |  | 49.6% | 61.4% | 32.9% | 5.53% (active) | 47.7% | 95.7% | 42.4% |  | 34.4% |  |
| C=C1C(=O)O[C@H]2[C@H]1CC/C(COC(=O)/C=C\C(=O)NCc1ccc(Cn3c(=O)sn(-c4ccc(Cl)cc4)c3=O)cc1)=C\CC[C@@]1(C)O[C@@H]21 | -63.6% (active) | -58.9% (active) | -18.5% (active) | -34.7% (active) |  | -55.9% (active) | -43.7% (active) | -82.5% (active) | -20.5% (active) | -93.1% (active) | -86.1% (active) |  | -74.4% (active) | 56.2% | -100% (active) | -64.8% (active) |  | -45% (active) | -94.7% (active) |  |
| C=C1C(=O)O[C@H]2[C@H]1CC/C(Cn1cc(CNCCc3c[nH]c4ccc(Cl)cc34)nn1)=C\CC[C@@]1(C)O[C@@H]21 | 92.9% | 91.1% | 85.7% | 78.7% |  | -91% (active) | 84.1% | 67.4% | 2.7% (active) | 53.9% | 59.7% | 16% | 77.9% | 95.4% | 53.6% | 53.4% | 66.1% |  | 83.6% | 99% |
| Fc1ccc(Nc2nc3nonc3nc2Nc2ccc(F)cc2)cc1 | 2.78% (active) | 14.9% | 1.32% (active) | -5.63% (active) |  | -23.9% (active) | 6.26% (active) |  | 9% (active) | 1.97% (active) | -20.5% (active) | 9.9% (active) | 18.5% | -20.7% (active) | -7.76% (active) | -13.5% (active) |  | -80.2% (active) | 23.8% | 1.64% (active) |
| Cc1nc(Nc2ccc(NC(=S)Nc3ccccc3)cc2)nc2nc(Nc3ccc(S(=O)(=O)O)cc3)[nH]c(=O)c12 | 95.8% | 123% | 122% | 105% | 75.7% | 86.9% | 111% | 103% | 71% | 104% | 94.4% |  | 106% | 113% | 132% | 136% |  | 113% | 145% |  |
| C=C(CNCCc1ccc(O)cc1)[C@@H]1CC[C@]2(COC3CCCCO3)CC[C@]3(C)[C@H](CC[C@@H]4[C@@]5(C)CCC(NCCO)C(C)(C)[C@@H]5CC[C@]43C)[C@@H]12 (some centres undefined) | -81% (active) | -54.2% (active) | -96.5% (active) | -89.2% (active) | -80.8% (active) | -77.3% (active) | -88.6% (active) | -90.2% (active) | -66.1% (active) | -86.4% (active) | -94.3% (active) | -88.9% (active) | -87.9% (active) | -82.4% (active) | -91.9% (active) | -85.6% (active) | -86.8% (active) |  | -91.9% (active) |  |
| CCCCN1CCN(c2ccc3nc(-c4ccc5nc(-c6ccc(OCC)c(OCC)c6)[nH]c5c4)[nH]c3c2)CC1 | -55.9% (active) | 16.2% | 14.1% | -69.7% (active) | 81.3% | -32.2% (active) | 37.7% | -87.4% (active) | -37.1% (active) | 9.35% (active) | -81.2% (active) | -96.3% (active) | 51.6% | -67.8% (active) | -93.7% (active) | 29% | -28% (active) |  | -86.2% (active) |  |
| O=C(/C=C/C12c3ccccc3C(c3ccccc31)C1C(=O)N(c3ccccc3)C(=O)C12)c1ccccc1 (centres undefined) | 5.23% (active) | -27.4% (active) | 12.9% | 28.7% | -6.42% (active) | 16.7% | 20.5% | 3.15% (active) | 14.5% | -38.1% (active) | -3.22% (active) | -72.8% (active) | 35.9% | -3.2% (active) | -3.29% (active) | 33.6% | 14.7% |  | 5.98% (active) |  |
| OCCCCc1nccc2c1[nH]c1ccccc12 | 98.8% | 90.7% | 88.9% | 95.3% |  | 117% | 72.6% | 102% | 79.8% | 115% | 94.8% | 65.7% | 105% | 102% | 90.8% | 113% | 102% |  | 114% | 104% |
